Laboratory results: the supplement of paper PMC3334620
The full ranking holds about 33,000 sequences; the median of “E-score (-0.5 to 0.5)” is about -0.0059, and the highest 2% start at about 0.26. Many of the other results were omitted from the sample, so the highest values are more common in it than they were.

target: T1, Cin5 (UniProt P40917); test: PBM E-score (8-mer binding enrichment) (E-score (-0.5 to 0.5)); higher = stronger / more preferred TF binding; settings: protein concentration: 100 nM; construct: GST-full length
T1 sequence: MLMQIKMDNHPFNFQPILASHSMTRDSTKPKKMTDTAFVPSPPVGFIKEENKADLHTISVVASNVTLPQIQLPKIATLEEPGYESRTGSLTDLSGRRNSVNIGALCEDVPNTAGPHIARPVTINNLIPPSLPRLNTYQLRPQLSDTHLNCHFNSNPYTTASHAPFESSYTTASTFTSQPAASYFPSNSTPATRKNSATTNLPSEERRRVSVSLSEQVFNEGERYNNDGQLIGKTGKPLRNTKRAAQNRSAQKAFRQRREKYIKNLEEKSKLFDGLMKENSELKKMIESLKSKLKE
Experimental: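 Universal 'all 10-mer' protein binding microarrays (Agilent AMADID 015681) probed with GST-tagged S. cerevisiae TFs (full-length or DBD) made by in vitro transcription/translation (PURExpress), about 100-200 nM. Bound TF was detected with fluorescent anti-GST. Each ungapped 8-mer (which stands for itself and its reverse complement) is scored by the PBM enrichment score (E-score), a modified Wilcoxon-Mann-Whitney statistic from -0.5 to +0.5, computed with the Universal PBM Analysis Suite. Scale: above 0.35 generally sequence-specific binding.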

| Sequence | PBM E-score |
| --- | --- |
| CAACATAA | 0.286 |
| CCACTAAC | 0.0063 |
| ACGAGAGA | -0.0604 |
| CTCGTAAC | 0.129 |
| AACAGACT | 0.138 |
| CGTAACCA | 0.192 |
| GGCTCTAA | 0.0226 |
| ACATAAAA | 0.22 |
| CCGAGGAG | -0.213 |
| ATAATACC | 0.258 |
| AGATCACT | 0.112 |
| CTTATTAA | 0.299 |
| CCCGTAAC | -0.0624 |
| GGGACACC | -0.238 |
| AAGGGTAC | -0.137 |
| GCAATACA | 0.274 |
| AAGGGCGA | -0.241 |
| AGGCTATA | -0.161 |
| GCAACTCA | 0.00079 |
| CGTAATCC | 0.383 |
| CGGGCGTA | -0.132 |
| ATGCATTC | 0.163 |
| AGTAATAA | 0.193 |
| CCATAAGA | 0.118 |
| GAAGATTC | 0.0827 |

| Sequence | PBM E-score |
| --- | --- |
| AGGGTCGA | -0.084 |
| ATTATGAA | 0.258 |
| ACAATACC | 0.278 |
| CTAATGGC | -0.0137 |
| TAATGAAA | 0.203 |
| CTGGAGAA | -0.202 |
| AATAATAC | 0.181 |
| AAAATATA | 0.159 |
| TCGTAAGA | -0.00999 |
| CTATTGAG | 0.144 |
| ATGTACAT | 0.205 |
| GAACGGAA | 0.176 |
| AACTAGGT | 0.118 |
| AGCCGACG | -0.0574 |
| CGTGGAAG | 0.129 |
| GAATACCA | 0.207 |
| ATCGAGTC | 0.0696 |
| CGCGCTGA | 0.104 |
| GATTACGC | 0.301 |
| CTTTGCCC | -0.199 |
| AAAAACCA | 0.0166 |
| CAATGATA | 0.182 |
| CTAAAGTA | -0.0582 |
| ATTTCCCC | 0.0813 |
| CATGGCTA | 0.037 |

| Sequence | PBM E-score |
| --- | --- |
| GACTCGTA | -0.2 |
| ATAATTAT | 0.341 |
| GTTGTCTA | 0.114 |
| AGCGGGCG | -0.0666 |
| TTAATAAA | 0.287 |
| GTTCGTAA | 0.153 |
| ATTGTTAG | 0.109 |
| CGAACGCG | 0.00852 |
| CCGCTTAC | 0.334 |
| ATTAATTC | 0.238 |
| CTTCAAAA | 0.0157 |
| AACGTCGG | -0.0613 |
| ACATAACA | 0.286 |
| AATATTGG | 0.154 |
| CATTAGTA | 0.188 |
| AGTATCCC | 0.0604 |
| ATACATAA | 0.286 |
| CTATAACC | -0.144 |
| AAAACTAA | 0.275 |
| CATCCCTA | 0.122 |
| ATTGAGTA | 0.262 |
| AACGATCG | 0.0832 |
| CGTAGAGC | -0.0105 |
| AAAGCATC | 0.134 |
| AGACACCT | -0.048 |

| Sequence | PBM E-score |
| --- | --- |
| GATATATA | 0.266 |
| ATTACGGC | 0.181 |
| ATTAATGA | 0.29 |
| CCCTATTA | -0.0143 |
| ATGATTTG | 0.123 |
| CTTATGTA | 0.361 |
| CTGGGAAG | -0.0869 |
| ATTACTAC | 0.145 |
| GTGGGGTA | 0.181 |
| ACATAACT | 0.197 |
| AATTTTTC | 0.057 |
| GGTCCGCA | -0.0684 |
| AACAAAAT | 0.269 |
| CATCTCAC | 0.0306 |
| TCATATAA | 0.197 |
| AAATAAGT | 0.12 |
| CATGTAAA | -0.054 |
| ACATTAAA | 0.152 |
| CCTGCAGC | -0.0691 |
| AGGCATAC | 0.0609 |
| CCGCGGAG | 0.0845 |
| ATTGCGTA | 0.287 |
| ATGTTTTC | 0.121 |
| AGTATATC | 0.126 |
| AGTTGTTG | 0.0199 |

| Sequence | PBM E-score |
| --- | --- |
| AATATAGG | 0.317 |
| GGTAAGCA | 0.318 |
| GTTGCTGA | 0.12 |
| ATATTACG | 0.376 |
| CCTGCAGG | -0.134 |
| CTTATGCA | 0.106 |
| ATATAGTA | 0.235 |
| ATCCCGCA | 0.135 |
| CCGCCACG | -0.222 |
| CTCTTATC | 0.192 |
| GTCACAAA | -0.0564 |
| CGCGCTAC | 0.029 |
| CTGGCTCA | 0.0435 |
| CTTGAGCA | -0.216 |
| ATTACGAC | 0.232 |
| CGATTACC | 0.143 |
| CATACTGA | 0.155 |
| CCCAGTTC | 0.175 |
| CAACGGTA | -0.181 |
| ATATTGAT | 0.249 |
| CTGACGTC | 0.035 |
| GGTAATGA | 0.153 |
| GAACAATA | 0.229 |
| ATAGCTAA | 0.0506 |
| ATCCTCTG | 0.0169 |

| Sequence | PBM E-score |
| --- | --- |
| ATATTATC | 0.233 |
| ATAATATG | 0.289 |
| ATTATATG | 0.249 |
| CAATATCC | 0.116 |
| AGATTAAT | 0.218 |
| TGCTTACA | 0.305 |
| CTGTAAGC | 0.0794 |
| ATGATATC | 0.167 |
| AAAATCGC | 0.0818 |
| GTGTGTCA | 0.0629 |
| CACGGGCC | -0.296 |
| AAGTAATT | 0.181 |
| CACTGCAG | -0.0359 |
| AGGAATCA | 0.172 |
| CAAACTAA | 0.266 |
| CCTTTGCA | -0.0748 |
| GTAGACCA | -0.101 |
| AGTAGCCG | 0.0345 |
| GCGATTAA | 0.209 |
| AGCGTCAG | -0.124 |
| AGTGCTTA | 0.199 |
| CGAGATAA | 0.255 |
| GTGTGATA | 0.2 |
| TGATGGCA | -0.112 |
| AAGTAACG | -0.0154 |

| Sequence | PBM E-score |
| --- | --- |
| ACATAAGC | 0.437 |
| TCTATTAA | 0.109 |
| GATACTGA | 0.124 |
| CGGAACGA | 0.287 |
| CAGCCGCC | -0.0669 |
| AATAATAA | 0.305 |
| ATCATAAA | 0.131 |
| ACTTAATC | 0.133 |
| ATATTAGA | 0.159 |
| CAATCCCG | 0.259 |
| AGGTTAGC | -0.199 |
| GATGTCAA | 0.0458 |
| GCGCGGGA | 0.012 |
| ATATTGAG | 0.266 |
| ATTTGTAG | 0.136 |
| ATTGAATA | 0.277 |
| GCTTACAA | 0.248 |
| GCTCTTCA | -0.157 |
| CCCACCCG | 0.293 |
| AGTGGTCC | -0.116 |
| ACCAATAG | -0.123 |
| AACGATAG | 0.0137 |
| CTATGAAA | 0.0722 |
